# HADH2 inh – HADH2 (human) dehydrogenase inhibition. Q99714. recombinant HADH2, NADH fluorescence, beta-hydroxybutyryl-CoA. Potency, µM (titrated, usually from 57.1 µM), inactives show at the top dose activity change, negative = inhibition, actives largely listed as inhibitors. 73,000 compounds, 3.4% hits; also: potency is read from the fitted curve at half-maximal effect; % is scaled to controls: 0 for no effect and ±100 for the full control effect; nearly all actives have a fitted effect of over 60% in size
# Target sequence (Q99714 whole entry, looked up, one chain of several): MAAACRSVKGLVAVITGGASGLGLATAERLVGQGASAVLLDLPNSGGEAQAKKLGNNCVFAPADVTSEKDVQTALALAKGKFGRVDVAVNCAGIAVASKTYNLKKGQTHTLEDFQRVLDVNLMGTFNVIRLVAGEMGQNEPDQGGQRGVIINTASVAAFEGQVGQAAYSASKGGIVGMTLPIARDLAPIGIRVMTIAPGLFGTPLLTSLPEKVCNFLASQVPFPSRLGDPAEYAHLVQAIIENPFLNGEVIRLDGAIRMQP
#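 His-tagged recombinant enzyme from E. coli, 20 nM, preincubated 15 min RT with compound; reaction started with 1 mM NAD+ and 90 uM beta-hydroxybutyryl-CoA in 100 mM Tris-HCl pH 9.0. NADH fluorescence (ex 360/em 450) read over 4 min; last-minus-first difference.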
# 4MU fluor – 4-MU region autofluorescence | 59,000 compounds, 11% hits | max dye-equivalent concentration, M | compound autofluorescence, 340/450 nm, 4-MU equivalents; hits give high values | AID 589; in the data active = max dye-equivalent concentration above about 10 nM; inconclusive = mostly about 1.1 nM to 9.6 nM
#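 Compounds in 100 mM Tris, pH 8.0, incubated 15 min at room temperature, then fluorescence read at 340 nm excitation/450 nm emission. Signal converted to 4-MU dye-equivalent concentration using an on-plate six-point 4-MU standard curve.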
# A350 fluor – compounds fluorescent in Alexa 350 spectral region; Compound autofluorescence, 340/450 nm, Alexa 350 dye-equivalents; hits give high values; max dye-equivalent concentration, M; 59,000 compounds, 11% hits; AID 590; in the data active = max dye-equivalent concentration above about 10 nM; inconclusive = mostly about 1.1 nM to 9.6 nM
# HSD17B inh – inhibitors of human HSD17B10 dehydrogenase; Q99714; recombinant HSD17B10, NADH fluorescence kinetic; Potency, µM (titrated, usually from 57.1 µM), for inactives: at the top dose activity change, negative = inhibition, most hits filed as inhibitors; 75,000 compounds, 7.6% hits;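 also: the protocol describes HADH2 (HSD17B10) and not the HSD17B4 of the title; potency is read from the fitted curve at half-maximal effect; % is scaled to controls: 0 for no effect and ±100 for the full control effect; nearly all actives have a fitted effect of over 70% in size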
#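 His-tagged E. coli-expressed HADH2 at 20 nM in 100 mM Tris-HCl pH 9.0 with 0.01 % Tween-20, preincubated 15 min with compound at room temperature. Reaction with 1 mM NAD+ and 90 uM beta-hydroxybutyryl coenzyme A; NADH fluorescence (360/450 nm) read kinetically over 4 min, last minus first point.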
# AID923 – qHTS Assay for Allosteric/Competitive Inhibitors of Caspase-1: Spectroscopic Profiling in AFC Spectral Region; compound fluorescence, AFC spectral region (405/520 nm); Potency, µM (titrated, usually from 57.5 µM), for the others: at the highest dose fluorescence increase, hits mostly activators; 75,000 compounds, 1.1% hits; AID 923, 2007; also: potency is read from the fitted curve at half-maximal effect; 0% is about no effect
#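 Baseline compound fluorescence (AFC region, 405 nm ex/520 nm em) taken from the intercept of kinetic reads with 50 nM caspase-1 and 5 uM Ac-WEHD-AFC; normalized to an on-plate AFC standard curve; compounds titrated up to 57 uM.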
# Numbers without * were called inactive; i = inactive; ? = inconclusive; . = no result given; [ ] = dose if it differs, or a comment. In the library only some 13% were active in any assay of this set; here they are far more common. Unless noted, calls follow the shape of the dose curve; as a rule, active = well fitted curve in the direction sought with a large enough effect; inconclusive = small, poorly fitted or top-dose-only effect, or another doubt; inactive = no such curve, though single readings can be large; an effect the other way counts as inactive or inconclusive.
SMILES,HADH2 inh,4MU fluor,A350 fluor,HSD17B inh,AID923
CCCCCCNc1cc2n(c(=O)n1)CCc1cc(OC)c(OC)cc1-2,?,8.4e-08M*,1e-07M*,20µM*,1%
CCCC[C@]1(C2CCCC2)Cc2cc(OCC(=O)O)c(Cl)c(Cl)c2C1=O,10%,i,i,?,-1%
Cn1c(=O)c2[nH]c(COCc3nc4c([nH]3)c(=O)n(C)c(=O)n4C)nc2n(C)c1=O,5%[11.4 µM],i,i,-3%[11.4 µM],-1%[11.5 µM]
Cc1ccc(S(=O)(=O)N2CCC(C(=O)OC(C)C(=O)NCc3ccc4c(c3)OCO4)CC2)cc1 (stereo not given),26%,i,i,-3%,1%
C[C@@H](c1ccccc1)N1C(=O)[C@H]2[C@H]3[C@H](O)[C@H](O)C/C(=N/NC(=O)OCc4ccccc4)[C@H]3CC[C@@H]2C1=O,4%[11.4 µM],.,.,2%[11.4 µM],-3%[11.5 µM]
COc1cccc(-c2cncnc2NCc2cccs2)c1,?,i,i,-15%,0%
Clc1ccccc1-c1nnc2sc(-c3ccncc3)nn12,-22%,.,.,-13%,0%
COc1ccc(-c2cc(C(=O)OCC(=O)N(C)C)c3ccccc3n2)cc1,36%,4.2e-08M*,4.3e-08M*,i,15%
Cn1c(C(=O)N2CCCc3ccccc32)cc2c(=O)n3ccccc3nc21,9%,1.1e-07M*,1e-07M*,?,16%
COc1cc(C(=O)OCCN2CCOCC2)cc(OC)c1OC,-1%,.,.,3%,9%
CC(C)n1c(SCC(=O)N2CCCc3ccccc32)nc2c1c(=O)n(C)c(=O)n2C,-15%,i,i,3%,2%
COCC(=O)N1CCC2(CC1)CCN(c1ccccn1)CC2,-3%,i,i,?,1%
N[C@H](CO)Cc1cnc[nH]1,.,.,.,-14%,-1%
COC(=O)[C@H](C)NC(=O)Nc1ccc(C)c(C)c1,4%,3.2e-08M*,4.2e-08M*,4%,-1%
c1ccc2c(N3CCNCC3)nc(-c3ccc4c(c3)OCO4)nc2c1,3%,i,i,0%,-3%
CCOC(=O)CNC(=O)CSc1ncnc2c1cnn2-c1ccc(C)cc1,11%,i,i,-170%,1%
Cc1ccc2c(c1)c1c(n2CC(O)Cn2nc(C)c(Br)c2C)C(=O)CCC1 (stereo not given),4%,2.2e-08M*,2e-08M*,?,0%
Clc1ccccc1-c1nn2c(-c3ccncc3)nnc2s1,3.2µM*,i,i,-14%,-2%
Cc1ccc(S(=O)(=O)N2CCC(C(=O)N[C@@H](C)C(=O)Nc3ccc4c(c3)OCO4)CC2)cc1,-9%,2.1e-08M*,2.3e-08M*,-7%,-1%
Cn1c(CN2CCC(C(N)=O)CC2)c(C#N)c2ccccc21,-2%,?,1.2e-08M*,?,-2%
c1ccc(CC2CCN(c3nc4ccccc4n4nnnc34)CC2)cc1,-20%,2.5e-07M*,2.5e-07M*,10µM*,3%
Cc1nc(=O)c(-c2ccccc2)c(C)n1-c1ccccc1O,0%,i,i,10%,-1%
Cc1ncn(-c2ccccc2O)c1C,-5%[11.4 µM],3.6e-07M*,4e-07M*,4µM*,-2%[11.5 µM]
CCOC(=O)C1CCCN(c2nc3ccccc3nc2C(C#N)C(=O)OCCOC)C1 (stereo not given),.,3.5e-08M*,4.3e-08M*,.,.
O=C(NCCOC(=O)c1ccc(Cl)c(S(=O)(=O)N2CCCCC2)c1)c1ccncc1,0%,1.1e-08M*,1.6e-08M*,-15%,-2%
O=C(O)c1cc(-c2ccc(-c3ccccc3)cc2)nc2cc3ccccc3cc12,0%[11.4 µM],1.9e-08M*,2.1e-08M*,?,-2%[11.5 µM]
C=CCNc1nc(NCc2ccccc2)c(C#N)c2c1CN(C)CC2,.,1e-07M*,1.2e-07M*,.,.
CCOC(=O)CNC(=O)CSc1ncnc2c1cnn2-c1ccc(OC)cc1,17%,2.3e-08M*,2.2e-08M*,-3%,0%
N#CCC(=O)NCCCOC(=O)Nc1ccc(Cl)c(Cl)c1,4%,.,.,25µM*,1%
COc1ccc2oc(-c3ccccc3)c(C(N)=O)c2c1,?,.,.,25µM*,1%
